Results taken from PubChem BioAssay (NCI).
Compounds without any hit were thinned out: in the full panel of roughly 79,000, 15% have a hit. Active and inactive are the calls of the source. Cut-off read from the data, not from the text of the source: active = growth inhibition above about 70%; inactive = the rest.

Tests used:
[1] = NCI Yeast Anticancer Drug Screen. Data for the rad50 strain (AID 155);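 note: 0% = growth of vehicle-only cultures of the same strain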; conditions: S. cerevisiae rad50 strain growth inhibition, hits give high values
Procedure, shortened: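 Genetically altered yeast (DNA repair pathway); compound treatment; growth inhibition vs vehicle ctrl.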

[2] = NCI Yeast Anticancer Drug Screen. Data for the mec2-1 strain (AID 157); conditions: S. cerevisiae mec2-1 strain, hits give high values
Procedure, shortened: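 Yeast mec2-1 mutant treated with compound. Readout: growth inhibition vs vehicle controls.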

[3] = NCI Yeast Anticancer Drug Screen. Data for the sgs1 mgt1 strain (AID 161);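 note: 0% = growth of cultures given vehicle only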; conditions: S. cerevisiae sgs1 mgt1 strain, hits give high values
Procedure, shortened: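 Test agents were incubated with a DNA-repair-mutant yeast strain. Growth was then read and compared against vehicle-treated controls.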

[4] = NCI Yeast Anticancer Drug Screen. Data for the cln2 rad14 strain (AID 165);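 note: 0% = growth equal to vehicle treated cultures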; conditions: S. cerevisiae cln2 rad14 strain, hits give high values
Procedure, shortened: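 cln2 rad14 yeast strain; compound exposure; growth inhibition read vs vehicle controls.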

[5] = NCI Yeast Anticancer Drug Screen. Data for the bub3 strain (AID 167); conditions: S. cerevisiae bub3 mutant strain, hits give high values
Procedure, shortened: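 Yeast carrying a defined mutation is treated with each compound, and growth is compared with that of vehicle-exposed cells to give inhibition.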

[6] = NCI Yeast Anticancer Drug Screen. Data for the mlh1 rad18 strain (AID 175); conditions: S. cerevisiae mlh1 rad18 strain growth inhibition, hits give high values
Procedure, shortened: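 Yeast w/ defined DNA-repair lesions; compound exposure; growth vs vehicle controls → % inhibition.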

[7] = at 5.0 µM (retest, dose inferred, filed as 0.5)
[8] = at 50.0 µM (retest, dose inferred, filed as 5.0)

Measured: growth inhibition

CCN(CC)CC(O)c1ccc2cc(Cl)c3ccccc3c2c1 (configuration not stated)
inactive: [1]; [7] 15% | [2]; [7] 4% | [3]; [7] 25% | [4]; [7] 8% | [5]; [7] 16% | [6]; [7] 29%
active: [1]; [8] 99% | [1]; at 50.0 µM 99.5% | [2]; [8] 99% | [2]; at 50.0 µM 99.5% | [3]; [8] 99% | [3]; at 50.0 µM 99.6% | [4]; [8] 99% | [4]; at 50.0 µM 99.3% | [5]; [8] 98% | [5]; at 50.0 µM 99.5% | [6]; [8] 99% | [6]; at 50.0 µM 99.6%

C=CS(=O)(=O)Cc1ccc(Cl)cc1
active: [1]; [8] 91% | [1]; at 50.0 µM 98.6% | [2]; [8] 91% | [2]; at 50.0 µM 97.2% | [3]; [8] 91% | [3]; at 50.0 µM 94.2% | [4]; [8] 84% | [4]; at 50.0 µM 93.9% | [5]; [8] 94% | [5]; at 50.0 µM 97% | [6]; [8] 95% | [6]; at 50.0 µM 97.4%
inactive: [1]; [7] -126% | [2]; [7] -31% | [3]; [7] -33% | [4]; [7] -42% | [5]; [7] -48% | [6]; [7] -108%

Clc1ccc(-c2csc(NCC3CCCO3)n2)cc1 (configuration not stated)
inactive: [1]; [7] 46% | [1]; [8] 60% | [1]; at 50.0 µM 66.4% | [2]; [7] 27% | [2]; [8] 57% | [2]; at 50.0 µM 39% | [3]; [7] 34% | [4]; [7] 27% | [4]; [8] 53% | [4]; at 50.0 µM 63.2% | [5]; [7] 39% | [6]; [7] 44% | [6]; at 50.0 µM 62.4%
active: [3]; [8] 83% | [3]; at 50.0 µM 77.2% | [5]; [8] 82% | [5]; at 50.0 µM 73.9% | [6]; [8] 70%

C=C1C(=O)OC2C(C)C3C=CC(=O)[C@@]3(C)C(OC(=O)/C(C)=C/C)C1[C@@H]2OC(C)=O (some centres not stated)
active: [1]; [8] 91% | [1]; at 50.0 µM 80.2% | [2]; [8] 95% | [2]; at 50.0 µM 88.5% | [3]; [8] 92% | [3]; at 50.0 µM 87.8% | [4]; [8] 81% | [4]; at 50.0 µM 79.3% | [5]; [8] 93% | [5]; at 50.0 µM 89.5% | [6]; [8] 94% | [6]; at 50.0 µM 87%
inactive: [1]; [7] 3% | [2]; [7] 16% | [3]; [7] 13% | [4]; [7] 11% | [5]; [7] 4% | [6]; [7] 16%

Oc1c(Cl)cc(C(c2cc(Cl)c(O)c(Cl)c2)C(c2cc(Cl)c(O)c(Cl)c2)c2cc(Cl)c(O)c(Cl)c2)cc1Cl
active: [1]; [7] 99% | [1]; [8] 98% | [1]; at 50.0 µM 92.5% | [2]; [7] 99% | [2]; [8] 98% | [2]; at 50.0 µM 95.8% | [3]; [7] 99% | [3]; [8] 98% | [4]; [7] 98% | [4]; [8] 98% | [4]; at 50.0 µM 92% | [5]; [7] 99% | [5]; [8] 98% | [5]; at 50.0 µM 93.9% | [6]; [7] 99% | [6]; [8] 98% | [6]; at 50.0 µM 96.8%
inactive: [3]; at 50.0 µM 42.8%

O=C(/C=C/C(=N\Nc1ccccc1)c1ccccc1)c1ccccc1
inactive: [1]; [7] 21% | [1]; at 50.0 µM 37.9% | [2]; [7] 23% | [2]; at 50.0 µM 13.9% | [3]; [7] 27% | [3]; at 50.0 µM 26.4% | [4]; [7] 46% | [4]; at 50.0 µM 30.9% | [5]; [7] 67% | [5]; at 50.0 µM 21.5% | [6]; [7] 47%
active: [1]; [8] 90% | [2]; [8] 99% | [3]; [8] 96% | [4]; [8] 98% | [5]; [8] 99% | [6]; [8] 95% | [6]; at 50.0 µM 72%

O=C(O)C1C2CC3CC(C2)CC1C3 (configuration not stated)
active: [5]; [8] 86% | [5]; at 50.0 µM 75.5% | [6]; [8] 82%
inactive: [1]; [7] 2% | [1]; [8] 42% | [1]; at 50.0 µM 20% | [2]; [7] 8% | [2]; [8] 47% | [2]; at 50.0 µM 5.85% | [3]; [7] 7% | [3]; [8] 60% | [3]; at 50.0 µM -4.9% | [4]; [7] 3% | [4]; [8] 21% | [4]; at 50.0 µM -67.8% | [5]; [7] 16% | [6]; [7] 0% | [6]; at 50.0 µM 9.35%

O=[N+]([O-])c1ccc(Sc2ccc([N+](=O)[O-])o2)cc1
active: [1]; [7] 95% | [1]; [8] 99% | [2]; [7] 94% | [2]; [8] 100% | [3]; [7] 95% | [3]; [8] 100% | [4]; [7] 89% | [4]; [8] 99% | [5]; [7] 98% | [5]; [8] 99% | [6]; [7] 97% | [6]; [8] 99%
inactive: [1]; at 50.0 µM 13.9% | [2]; at 50.0 µM 16.5% | [3]; at 50.0 µM 52.1% | [4]; at 50.0 µM -9.05% | [5]; at 50.0 µM 60.7% | [6]; at 50.0 µM 59.8%

CCCC(=O)OCC1CC2C=CC1C2 (configuration not stated)
active: [4]; at 50.0 µM 79.2%
inactive: [1]; [7] 0% | [1]; [8] -3% | [1]; at 50.0 µM -6.25% | [2]; [7] 0% | [2]; [8] 2% | [2]; at 50.0 µM -7.65% | [3]; [7] 0% | [3]; [8] -1% | [3]; at 50.0 µM -18.3% | [4]; [7] -7% | [4]; [8] 3% | [5]; [7] -3% | [5]; [8] 2% | [5]; at 50.0 µM 15% | [6]; [7] -1% | [6]; [8] -5% | [6]; at 50.0 µM -3.9%
